Laboratory results taken from PubChem BioAssay (NCATS).
Values without a mark were called inactive. Inconclusive results are not listed. Where a call stands in place of a potency, no number is given. Calls of active or inactive are those of the source. Unless noted, calls follow the shape of the dose curve; as a rule, active = well fitted curve in the direction sought with a large enough effect; inconclusive = small, poorly fitted or top-dose-only effect, or another doubt; inactive = no such curve, though single readings can be large; an effect the other way counts as inactive or inconclusive.

Tests used:
[1] = target: Tumor susceptibility gene 101 protein (Homo sapiens) (UniProt Q99816); test: qHTS Validation Assay for Iinhibitors of HIV-1 Budding by Blocking the Interaction of PTAP/TSG101 (AID 485342; calls by dose curve)
How it was run: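 Fluorescence polarization of 50 nM FITC-PTAP peptide bound to 10 uM Tsg101 binding domain was read after 20 min room-temperature incubation with compounds, in 10 mM HEPES pH 7.5, 0.15 M NaCl, 0.01% Tween 20.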

[2] = qHTS Validation Assay to Find Inhibitors of Chronic Active B-Cell Receptor Signaling (AID 485345; active = well fitted curve in the direction sought with a large enough effect in the main read-out, with a control signal flat, not every such curve was filed as active)
How it was run: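 TMD8 ABC-DLBCL cells with dox-inducible green luciferase–IκBα fusion and red native luciferase; compounds 46 uM–3 nM, 4 h at 37C with doxycycline in 0.5% FBS IMDM. Green/red ratio normalized to basal and 10 uM MG-132.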

[3] = target: Beta-2 adrenergic receptor (Homo sapiens) (UniProt P07550); test: qHTS validation assay of beta-arrestin-biased ligands of beta2-adrenergic receptor (AID 485366)
How it was run: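 Agonist activity is measured as luciferase luminescence downstream of beta-arrestin recruitment to recombinant beta2-AR in Tango cells. Exposure lasts 18 hr at 37 degrees C, and curves are categorized by r2, response size and activity.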

[4] = target: ATP-dependent 6-phosphofructokinase (Trypanosoma brucei brucei) (UniProt O15648); test: qHTS Validation Assay to Find Inhibitors of T. brucei phosphofructokinase (AID 485368)
How it was run: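 Inhibition derived from concentration-response curves of luminescence, ranked by r2, response size and curve class; the underlying reaction used 1.25 nM PFK, 0.1 mM ATP and 0.5 mM F6P, 45 min, room temperature.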

[5] = Quantitative high throughput screen for delayed death inhibitors of the malarial parasite plastid, 96 hour incubation (AID 488745); also: nearly all actives have a fitted effect of over 70% in size; also: potency is read from the fitted curve at half-maximal effect
How it was run: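 Decreased firefly luciferase luminescence indicates inhibited growth of reporter-integrated P. falciparum after two generations (96 h, 37 C, 5% CO2). Infected erythrocytes at 0.1% parasitemia, 2% hematocrit, in Albumax-supplemented RPMI 1640.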

[6] = target: Thioredoxin reductase 1, cytoplasmic (Rattus norvegicus) (UniProt O89049); test: qHTS Assay for Substrates of Mammalian Selenoprotein Thioredoxin Reductase 1 (TrxR1) (AID 488772);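 also: series mostly up to about 57 µM; a drop in NADPH fluorescence below the no-compound background marks a TrxR1 substrate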
How it was run: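 In this dual-purpose format, potential substrates are identified from the first fluorescence read after selenite addition, not from the 8-minute delta. Rat enzyme is preincubated with NADPH and then with compound at ~22 deg C.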

[7] = target: Thioredoxin reductase 1, cytoplasmic (Rattus norvegicus) (UniProt O89049); test: qHTS Assay for Inhibitors of Mammalian Selenoprotein Thioredoxin Reductase 1 (TrxR1) (AID 488773); settings: Potency: inhibition; also: nearly all actives have a fitted effect of over 40% in size; also: potency is read from the fitted curve at half-maximal effect
How it was run: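 Inhibition is scored from the loss of NADPH fluorescence between first and last reads of an 8-min kinetic run. Selenite (400 uM) was the substrate, added after 15 min compound preincubation at room temperature.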

[8] = target: Flap endonuclease 1 (Homo sapiens) (UniProt P39748); test: qHTS Validation Assay for the Inhibitors of Human Flap endonuclease 1 (FEN1) (AID 488816); also: potency is read from the fitted curve at half-maximal effect
How it was run: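 Steps: add FEN1 (10 nM reagent) or buffer only; pin compounds; hold 15 min at room temperature; start with substrate, 50 nM final; read at 0 and 15 min; correct, normalize and fit a four-parameter Hill curve.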

[9] = target: M-phase phosphoprotein 8 (Homo sapiens) (UniProt Q99549); test: qHTS Validation Assay for Inhibitors for MPP8 Chromodomain Interactions with Methylated Histone Tails (AID 488949); also: nearly all actives have a fitted effect of over 55% in size; also: potency is read from the fitted curve at half-maximal effect
How it was run: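 AlphaScreen proximity signal from streptavidin donor and Ni-chelate acceptor beads (10 ug/mL each) reported binding of MPP8 to trimethyl-K9 H3(1-18) peptide, both at 50 nM. The complex formed 30 min before a 30 min compound exposure at room temperature, in PBS pH 7.4.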

[10] = target: Chromobox protein homolog 1 (Homo sapiens) (UniProt P83916); test: qHTS Validation Assay for Inhibitors of HP1-beta Chromodomain Interactions with Methylated Histone Tails (AID 488953); also: nearly all actives have a fitted effect of over 50% in size; also: potency is read from the fitted curve at half-maximal effect
How it was run: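 AlphaScreen proximity signal from streptavidin donor and nickel chelate acceptor beads (final 10 ug/mL) after 30 min dark incubation. Compounds had 30 min at room temperature with preformed complex of 50 nM HP1-beta and 50 nM b-H3(1-18)K9me3 in PBS pH 7.4 with 0.01% Tween-20.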

[11] = target: Methanococcus maripaludis chaperonin (MmCpn) (UniProt Q6LX38); test: High-Throughput Screening for Modulators of Cytosolic Chaperonin Activity: MmCpn Primary Screen (AID 488978);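 also: 50 nM MmCpn enzyme hydrolysing 30 µM ATP at 37 °C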
How it was run: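 ATPase activity of 50 nM MmCpn was assayed with 30 uM ATP, 10 minutes at 37C, after a 5 min compound preincubation at room temperature. ADP production was read as HTRF emission at 590 and 665 nm.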

[12] = target: Transient receptor potential cation channel subfamily V member 1 (Homo sapiens) (UniProt Q8NER1); test: HTS Assay for Compounds that Act as Enhancers of the Vanilloid Receptor 1 (AID 488979)
How it was run: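 TRPV1-expressing cells loaded with Fluo-8 calcium dye; compounds added and calcium influx read kinetically for 3 min (agonist phase), then capsaicin at EC20 added and read 2 min more for enhancement. Fluorescence ex 480/em 520 nm.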

[13] = target: D(1A) dopamine receptor (Homo sapiens) (UniProt P21728); test: HTS Assay for Allosteric Agonists of the Human D1 Dopamine Receptor: Primary Screen for Agonists (AID 488981)
How it was run: (§1)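 Tetracycline-induced HEK293 T-REx cells force-coupled to calcium signalling were incubated overnight at 30 C and dye-loaded at room temperature. Calcium flux over 180 s after compound addition flagged agonists; a further 180 s read after EC20 dopamine flagged potentiators.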

[14] = target: D(1A) dopamine receptor (Homo sapiens) (UniProt P21728); test: HTS Assay for Allosteric Agonists of the Human D1 Dopamine Receptor: Primary Screen for Potentiators (AID 488982)
How it was run: as §1

[15] = target: D(1A) dopamine receptor (Homo sapiens) (UniProt P21728); test: HTS Assay for Allosteric Agonists of the Human D1 Dopamine Receptor: Primary Screen for Antagonists (AID 488983);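 also: calcium flux response to an EC80 dopamine challenge measured with no-wash dye; nearly all actives have a fitted effect of over 65% in size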; also: potency is read from the fitted curve at half-maximal effect
How it was run: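 Calcium-flux read-out in inducible HEK293 T-REx cells expressing D1, dye-loaded 30–90 min at room temperature. Kinetic reads: 180 s after compound (agonist phase), then 180 s after an EC80 dopamine challenge.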

[16] = target: ATP-dependent 6-phosphofructokinase (Trypanosoma brucei brucei) (UniProt O15648); test: qHTS Assay to Find Inhibitors of T. brucei phosphofructokinase: hit validation (AID 492961);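 also: luminescence reports ADP formed as PFK phosphorylates fructose-6-phosphate with ATP; series mostly up to about 51 µM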
How it was run: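 PFK 1.25 nM, F6P 0.5 mM, ATP 0.1 mM, MgCl2 5 mM, 0.1 M TEA pH 8.0, Tween20 0.01%, BSA 0.1%; 45 min RT. ADP-Glo two-step detection, luminescence. qHTS titration; curve fitting with curve-class categorization.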

[17] = Validation screen for small molecules that induce genotoxicity in human embryonic kidney (HEK293T) cells expressing luciferase-tagged ELG1 (AID 493106)
How it was run: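 ELG1-luciferase reporter readout (ONE-Glo, 30 min, room temperature) after 16 hr compound treatment at 37 °C of HEK293T cells at 2,000 per well. Rising luminescence flags genotoxic stress.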

[18] = target: ATPase family AAA domain-containing protein 5 (Homo sapiens) (UniProt Q96QE3); test: Validation screen for small molecules that inhibit ELG1-dependent DNA repair in human embryonic kidney (HEK293T) cells expressing luciferase-tagged ELG1 (AID 493107); also: nearly all actives have a fitted effect of over 70% in size; also: potency is read from the fitted curve at half-maximal effect
How it was run: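 Luciferase read-out, ONE-Glo, 30 min at room temperature, follows 16 h co-exposure at 37 C of compound and the DNA-damaging agent 5-fluorouridine. Cells: HEK293T with ELG1-luciferase fusion, 2,000 per well, DMSO as vehicle.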

[19] = target: Thyrotropin-releasing hormone receptor (Homo sapiens) (UniProt P34981); test: qHTS for Small Molecule Agonists and Allosteric Enhancers of Human TRH Receptor: Validation Screen for Agonists (AID 493127;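 active = calcium activation more than 3 SD above the typical response in the agonist read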;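 also: intracellular calcium rise by fluo-8 fluorescence before TRH EC20 addition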); settings: TRH receptor agonist cell assay; at 2 µM; active compounds read high
How it was run: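 Compound-evoked intracellular calcium release in fluo-8-loaded TRHR cells, read kinetically on FDSS (Ex 480/Em 530, 1 s/cycle) after 23 nL pintool transfer. Agonist phase preceded 10 nM TRH EC20 addition.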

[20] = target: Thyrotropin receptor (Homo sapiens) (UniProt P16473); test: qHTS Assay for Antagonists of the Thyroid Stimulating Hormone Receptor (AID 488980); also: series mostly up to about 58 µM
How it was run: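 Inhibition of cAMP raised by EC80 TSH (4 nM final) was read by HTRF, with lysate cAMP competing against cAMP-d2 for cryptate antibody after 30 min at room temperature. The cells were transfected HEK293 held in phosphodiesterase inhibitor RO 20-1724 at 70 uM.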

Methanococcus maripaludis chaperonin (MmCpn), sequence (Q6LX38 1-543): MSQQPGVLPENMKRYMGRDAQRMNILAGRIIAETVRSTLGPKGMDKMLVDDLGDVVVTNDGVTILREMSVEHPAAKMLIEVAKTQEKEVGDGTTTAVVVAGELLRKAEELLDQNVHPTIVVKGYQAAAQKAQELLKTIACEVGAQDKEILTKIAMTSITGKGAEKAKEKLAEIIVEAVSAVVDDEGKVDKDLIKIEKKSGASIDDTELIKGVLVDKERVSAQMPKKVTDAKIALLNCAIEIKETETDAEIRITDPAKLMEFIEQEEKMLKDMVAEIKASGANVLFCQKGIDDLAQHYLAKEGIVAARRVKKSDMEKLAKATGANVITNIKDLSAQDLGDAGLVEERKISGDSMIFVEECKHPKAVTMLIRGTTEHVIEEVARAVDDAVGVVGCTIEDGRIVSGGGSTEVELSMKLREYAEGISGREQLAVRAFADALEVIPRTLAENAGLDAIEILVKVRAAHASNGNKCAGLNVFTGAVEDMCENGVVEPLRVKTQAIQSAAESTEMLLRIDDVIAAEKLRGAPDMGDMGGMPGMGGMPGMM
Flap endonuclease 1 (Homo sapiens), sequence (P39748 whole entry, looked up): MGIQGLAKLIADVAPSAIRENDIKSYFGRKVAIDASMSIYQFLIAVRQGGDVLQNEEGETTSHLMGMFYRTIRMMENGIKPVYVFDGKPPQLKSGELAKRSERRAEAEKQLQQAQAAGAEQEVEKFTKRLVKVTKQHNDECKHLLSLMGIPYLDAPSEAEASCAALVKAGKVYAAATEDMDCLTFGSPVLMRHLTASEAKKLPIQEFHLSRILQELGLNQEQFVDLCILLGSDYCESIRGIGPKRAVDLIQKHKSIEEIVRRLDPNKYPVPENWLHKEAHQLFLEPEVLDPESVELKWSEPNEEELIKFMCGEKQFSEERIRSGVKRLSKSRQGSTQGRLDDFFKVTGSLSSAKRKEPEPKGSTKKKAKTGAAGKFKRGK
Transient receptor potential cation channel subfamily V member 1 (Homo sapiens), sequence (Q8NER1 whole entry, looked up): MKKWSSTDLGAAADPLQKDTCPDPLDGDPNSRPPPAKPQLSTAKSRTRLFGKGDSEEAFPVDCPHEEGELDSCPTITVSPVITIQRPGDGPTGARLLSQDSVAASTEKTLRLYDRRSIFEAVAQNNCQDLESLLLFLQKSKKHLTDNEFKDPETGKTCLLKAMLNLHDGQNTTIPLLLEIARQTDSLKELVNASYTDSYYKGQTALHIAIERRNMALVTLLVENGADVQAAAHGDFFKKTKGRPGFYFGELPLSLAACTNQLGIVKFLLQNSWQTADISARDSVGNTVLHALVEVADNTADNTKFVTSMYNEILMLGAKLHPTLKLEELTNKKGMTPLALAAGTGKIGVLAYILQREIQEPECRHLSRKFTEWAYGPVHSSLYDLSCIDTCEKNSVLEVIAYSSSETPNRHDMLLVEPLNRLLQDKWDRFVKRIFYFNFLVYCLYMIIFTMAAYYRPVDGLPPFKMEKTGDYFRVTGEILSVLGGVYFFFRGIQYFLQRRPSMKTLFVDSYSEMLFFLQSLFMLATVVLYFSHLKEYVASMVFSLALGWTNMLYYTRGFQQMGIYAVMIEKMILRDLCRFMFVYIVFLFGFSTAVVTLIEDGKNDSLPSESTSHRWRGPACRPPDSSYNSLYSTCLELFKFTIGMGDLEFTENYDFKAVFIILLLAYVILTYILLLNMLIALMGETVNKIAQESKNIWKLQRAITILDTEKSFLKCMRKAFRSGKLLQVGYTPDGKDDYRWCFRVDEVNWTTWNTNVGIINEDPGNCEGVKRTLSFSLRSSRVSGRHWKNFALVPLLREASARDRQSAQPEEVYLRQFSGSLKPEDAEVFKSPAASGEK
Tumor susceptibility gene 101 protein (Homo sapiens), sequence (Q99816 whole entry, looked up, the tested form may be a part): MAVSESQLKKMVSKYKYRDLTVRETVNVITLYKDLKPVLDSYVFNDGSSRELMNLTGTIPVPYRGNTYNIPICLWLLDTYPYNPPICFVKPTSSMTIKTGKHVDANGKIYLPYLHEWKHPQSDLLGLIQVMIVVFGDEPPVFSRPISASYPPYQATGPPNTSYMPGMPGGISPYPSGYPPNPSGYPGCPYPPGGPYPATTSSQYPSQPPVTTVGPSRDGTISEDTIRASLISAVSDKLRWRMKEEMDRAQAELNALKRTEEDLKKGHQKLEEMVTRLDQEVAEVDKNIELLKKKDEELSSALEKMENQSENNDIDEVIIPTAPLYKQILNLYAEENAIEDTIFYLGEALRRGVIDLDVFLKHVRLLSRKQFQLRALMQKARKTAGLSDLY
Beta-2 adrenergic receptor (Homo sapiens), sequence (P07550 whole entry, looked up): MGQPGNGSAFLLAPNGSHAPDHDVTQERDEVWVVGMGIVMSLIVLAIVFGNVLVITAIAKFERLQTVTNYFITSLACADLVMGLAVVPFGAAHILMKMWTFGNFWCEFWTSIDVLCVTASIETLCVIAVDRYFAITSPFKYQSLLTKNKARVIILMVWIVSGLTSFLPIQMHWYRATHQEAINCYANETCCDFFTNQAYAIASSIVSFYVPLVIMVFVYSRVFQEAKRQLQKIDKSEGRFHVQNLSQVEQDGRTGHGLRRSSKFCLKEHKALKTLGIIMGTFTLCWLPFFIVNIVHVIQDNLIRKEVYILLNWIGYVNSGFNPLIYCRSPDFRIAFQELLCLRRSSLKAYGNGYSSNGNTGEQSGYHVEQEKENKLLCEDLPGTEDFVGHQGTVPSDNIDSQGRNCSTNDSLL
Thyrotropin-releasing hormone receptor (Homo sapiens), sequence (P34981 whole entry, looked up): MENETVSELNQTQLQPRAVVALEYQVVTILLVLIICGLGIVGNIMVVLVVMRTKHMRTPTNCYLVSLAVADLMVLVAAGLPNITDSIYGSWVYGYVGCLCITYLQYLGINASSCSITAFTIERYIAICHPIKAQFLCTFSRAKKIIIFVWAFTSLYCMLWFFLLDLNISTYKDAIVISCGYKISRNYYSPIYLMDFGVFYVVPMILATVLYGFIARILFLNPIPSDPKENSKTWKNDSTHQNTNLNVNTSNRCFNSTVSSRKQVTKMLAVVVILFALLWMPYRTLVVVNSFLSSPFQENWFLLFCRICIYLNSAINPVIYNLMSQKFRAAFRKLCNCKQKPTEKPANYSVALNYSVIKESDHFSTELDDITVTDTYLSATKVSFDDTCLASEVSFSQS
M-phase phosphoprotein 8 (Homo sapiens), sequence (Q99549 whole entry, looked up): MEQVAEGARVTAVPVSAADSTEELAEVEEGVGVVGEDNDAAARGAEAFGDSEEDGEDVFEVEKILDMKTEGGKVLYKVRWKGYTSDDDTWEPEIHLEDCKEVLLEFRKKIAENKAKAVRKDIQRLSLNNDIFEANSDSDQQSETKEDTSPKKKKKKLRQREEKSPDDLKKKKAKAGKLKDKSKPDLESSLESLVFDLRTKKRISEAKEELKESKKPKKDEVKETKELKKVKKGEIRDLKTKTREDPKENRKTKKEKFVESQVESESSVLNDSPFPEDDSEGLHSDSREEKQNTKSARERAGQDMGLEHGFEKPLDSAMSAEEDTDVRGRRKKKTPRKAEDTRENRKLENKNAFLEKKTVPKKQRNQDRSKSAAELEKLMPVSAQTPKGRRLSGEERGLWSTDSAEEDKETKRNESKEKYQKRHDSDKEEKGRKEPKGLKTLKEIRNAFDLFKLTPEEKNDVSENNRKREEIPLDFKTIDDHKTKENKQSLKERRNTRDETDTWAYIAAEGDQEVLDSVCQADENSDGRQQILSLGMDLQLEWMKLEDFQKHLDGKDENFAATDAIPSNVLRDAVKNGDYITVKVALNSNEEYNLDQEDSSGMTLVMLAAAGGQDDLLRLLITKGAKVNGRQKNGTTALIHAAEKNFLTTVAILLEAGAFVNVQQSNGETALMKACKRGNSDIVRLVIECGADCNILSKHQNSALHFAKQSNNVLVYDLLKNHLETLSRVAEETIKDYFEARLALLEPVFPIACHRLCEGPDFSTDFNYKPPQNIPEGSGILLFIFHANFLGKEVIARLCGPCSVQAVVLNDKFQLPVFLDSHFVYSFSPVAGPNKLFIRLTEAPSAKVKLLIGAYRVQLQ
Chromobox protein homolog 1 (Homo sapiens), sequence (P83916 whole entry, looked up): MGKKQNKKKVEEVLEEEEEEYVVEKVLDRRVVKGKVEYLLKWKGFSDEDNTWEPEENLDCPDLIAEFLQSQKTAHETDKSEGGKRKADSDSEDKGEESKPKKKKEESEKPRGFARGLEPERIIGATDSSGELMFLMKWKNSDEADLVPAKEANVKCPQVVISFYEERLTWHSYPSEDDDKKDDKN
D(1A) dopamine receptor (Homo sapiens), sequence (P21728 whole entry, looked up): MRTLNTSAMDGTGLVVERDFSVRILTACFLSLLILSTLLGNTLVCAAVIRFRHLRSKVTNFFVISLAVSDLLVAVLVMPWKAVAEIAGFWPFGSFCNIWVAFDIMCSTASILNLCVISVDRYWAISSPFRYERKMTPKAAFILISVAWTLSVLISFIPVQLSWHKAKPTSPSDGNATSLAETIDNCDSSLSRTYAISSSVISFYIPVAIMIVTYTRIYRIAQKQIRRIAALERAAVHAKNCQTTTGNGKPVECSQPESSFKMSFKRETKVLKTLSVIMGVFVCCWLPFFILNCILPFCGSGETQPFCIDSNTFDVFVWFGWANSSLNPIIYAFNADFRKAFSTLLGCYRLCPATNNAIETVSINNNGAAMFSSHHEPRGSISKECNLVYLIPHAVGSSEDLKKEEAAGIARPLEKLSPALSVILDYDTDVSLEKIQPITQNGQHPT
ATP-dependent 6-phosphofructokinase (Trypanosoma brucei brucei), sequence (O15648 whole entry, looked up): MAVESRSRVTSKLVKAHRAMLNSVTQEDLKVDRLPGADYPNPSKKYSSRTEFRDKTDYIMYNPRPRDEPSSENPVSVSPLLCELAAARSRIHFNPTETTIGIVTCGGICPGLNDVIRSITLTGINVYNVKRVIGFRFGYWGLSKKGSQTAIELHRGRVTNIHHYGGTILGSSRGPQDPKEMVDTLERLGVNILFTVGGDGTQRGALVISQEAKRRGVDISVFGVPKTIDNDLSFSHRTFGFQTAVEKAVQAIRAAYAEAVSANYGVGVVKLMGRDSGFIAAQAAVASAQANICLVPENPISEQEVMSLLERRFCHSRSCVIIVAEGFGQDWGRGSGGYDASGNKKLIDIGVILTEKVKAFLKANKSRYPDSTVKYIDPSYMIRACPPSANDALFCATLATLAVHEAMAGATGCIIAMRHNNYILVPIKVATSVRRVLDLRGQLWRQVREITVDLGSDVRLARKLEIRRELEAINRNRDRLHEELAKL

Compound | outcome [1] | outcome [2] | outcome [3] | Potency [4] | Potency [5] | outcome [6] | Potency [7] | Potency [8] | Potency [9] | Potency [10] | outcome [11] | outcome [12] | Potency [13] | Potency [14] | Potency [15] | outcome [16] | Potency [17] | Potency [18] | activation [19] [%] | outcome [20]
CC(=O)[C@H]1CC[C@H]2[C@@H]3CC[C@H]4C[C@H](O)CC[C@]4(C)[C@H]3C(=O)C[C@]12C | inactive | inactive | inactive | inactive | inactive | inactive | inactive | inactive | inactive | inactive | inactive | inactive | inactive | inactive | inactive | inactive | inactive | inactive | 1.5 | –
CCCC(C)(COC(N)=O)COC(=O)NC(C)C (stereo not drawn) | inactive | inactive | inactive | – | inactive | inactive | inactive | inactive | inactive | 0.006 µM (active) | inactive | inactive | inactive | inactive | inactive | – | inactive | inactive | -0.188 | inactive
CCCN1CCC[C@@H]2Cc3[nH]ncc3C[C@H]21 | inactive | inactive | inactive | inactive | – | inactive | inactive | inactive | inactive | inactive | inactive | – | inactive | inactive | inactive | – | inactive | inactive | – | –
CCCN1CCC[C@@H]2Cc3nc(N)ncc3C[C@H]21 | inactive | inactive | inactive | inactive | inactive | inactive | inactive | inactive | inactive | inactive | inactive | inactive | inactive | inactive | inactive | – | inactive | inactive | 0.562 | inactive
CC[C@@H](CO)NC(=O)[C@@H]1C=C2c3cccc4c3c(cn4C)C[C@H]2N(C)C1 | inactive | – | inactive | inactive | – | inactive | 10.6 µM (active) | – | inactive | – | inactive | – | inactive | inactive | – | inactive | inactive | inactive | – | –
N#CC(C#N)=Cc1ccc(O)c(O)c1 | inactive | inactive | inactive | – | – | inactive | 16.8 µM (active) | 18.9 µM (active) | – | – | inactive | inactive | inactive | – | inactive | – | inactive | inactive | 1.19 | inactive
NN=C(N)N | inactive | inactive | inactive | inactive | inactive | inactive | inactive | inactive | inactive | inactive | inactive | inactive | inactive | inactive | inactive | inactive | inactive | inactive | – | –
O=c1[nH]c2ccccc2n1C1CCN(CCCC(c2ccc(F)cc2)c2ccc(F)cc2)CC1 | inactive | – | inactive | inactive | 10.4 µM (active) | inactive | inactive | inactive | 22.4 µM (active) | 35.5 µM (active) | inactive | inactive | inactive | inactive | – | – | inactive | 11.6 µM (active) | – | inactive
CC(O)(CS(=O)(=O)c1ccc(F)cc1)C(=O)Nc1ccc(C#N)c(C(F)(F)F)c1 (stereo not drawn) | inactive | inactive | inactive | inactive | – | inactive | inactive | inactive | inactive | inactive | inactive | – | inactive | inactive | inactive | – | inactive | inactive | – | –
Cc1cccc(C)c1NC1=NCCCS1 | inactive | inactive | inactive | inactive | – | inactive | inactive | – | inactive | inactive | inactive | inactive | inactive | inactive | inactive | – | inactive | inactive | 0.688 | inactive
CNCC(O)c1ccc(O)cc1 (stereo not drawn) | inactive | inactive | inactive | inactive | inactive | inactive | – | inactive | inactive | inactive | inactive | inactive | inactive | inactive | inactive | – | inactive | inactive | 1.12 | inactive
CC[C@@H](CO)NC(=O)[C@@H]1C=C2c3cccc4[nH]cc(c34)C[C@H]2N(C)C1 | inactive | inactive | inactive | – | – | inactive | – | – | – | – | inactive | – | inactive | inactive | 0.447 µM (active) | – | inactive | inactive | – | –
CN1C[C@H](CNC(=O)OCc2ccccc2)C[C@@H]2c3cccc4c3c(cn4C)C[C@H]21 | inactive | – | inactive | inactive | 3.29 µM (active) | inactive | inactive | inactive | inactive | 44.7 µM (active) | inactive | – | inactive | inactive | 0.447 µM (active) | – | inactive | – | 7.38 | inactive
CC(CCc1ccccc1)NC(C)C(O)c1ccc(O)cc1 (stereo not drawn) | inactive | inactive | inactive | inactive | inactive | inactive | inactive | inactive | inactive | inactive | inactive | – | inactive | inactive | – | – | inactive | inactive | – | inactive
